Values without a mark were called inactive.

Chain of UniProt P54289 (P54289 whole entry): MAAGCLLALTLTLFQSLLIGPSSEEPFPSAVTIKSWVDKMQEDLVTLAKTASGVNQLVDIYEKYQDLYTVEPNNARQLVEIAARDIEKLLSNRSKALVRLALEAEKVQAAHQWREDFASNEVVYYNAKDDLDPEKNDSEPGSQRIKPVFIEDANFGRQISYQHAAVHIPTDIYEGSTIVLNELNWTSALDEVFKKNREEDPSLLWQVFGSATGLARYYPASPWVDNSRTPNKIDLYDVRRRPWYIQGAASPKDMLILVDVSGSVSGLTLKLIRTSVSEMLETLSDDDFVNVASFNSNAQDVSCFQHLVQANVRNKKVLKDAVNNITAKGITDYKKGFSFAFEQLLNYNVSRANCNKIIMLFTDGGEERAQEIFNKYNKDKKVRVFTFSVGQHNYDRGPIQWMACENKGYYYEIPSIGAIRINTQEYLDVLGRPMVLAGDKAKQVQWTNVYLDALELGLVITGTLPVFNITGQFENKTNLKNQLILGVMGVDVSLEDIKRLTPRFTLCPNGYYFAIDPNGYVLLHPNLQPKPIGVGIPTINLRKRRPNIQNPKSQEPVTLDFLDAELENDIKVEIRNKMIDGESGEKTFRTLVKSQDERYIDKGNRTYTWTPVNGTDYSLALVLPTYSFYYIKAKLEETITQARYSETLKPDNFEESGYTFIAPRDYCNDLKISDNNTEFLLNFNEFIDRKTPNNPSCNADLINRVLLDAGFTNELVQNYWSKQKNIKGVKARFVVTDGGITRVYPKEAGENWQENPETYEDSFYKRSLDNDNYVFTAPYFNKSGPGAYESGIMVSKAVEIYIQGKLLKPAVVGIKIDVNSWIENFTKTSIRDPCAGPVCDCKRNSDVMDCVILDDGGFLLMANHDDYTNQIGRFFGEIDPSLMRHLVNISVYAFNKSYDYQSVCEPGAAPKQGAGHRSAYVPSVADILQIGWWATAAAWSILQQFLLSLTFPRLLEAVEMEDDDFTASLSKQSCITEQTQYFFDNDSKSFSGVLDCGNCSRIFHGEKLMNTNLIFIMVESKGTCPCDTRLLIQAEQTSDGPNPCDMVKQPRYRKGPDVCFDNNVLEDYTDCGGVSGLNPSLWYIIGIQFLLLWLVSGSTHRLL
Chain of UniProt Q16881 (Q16881 whole entry): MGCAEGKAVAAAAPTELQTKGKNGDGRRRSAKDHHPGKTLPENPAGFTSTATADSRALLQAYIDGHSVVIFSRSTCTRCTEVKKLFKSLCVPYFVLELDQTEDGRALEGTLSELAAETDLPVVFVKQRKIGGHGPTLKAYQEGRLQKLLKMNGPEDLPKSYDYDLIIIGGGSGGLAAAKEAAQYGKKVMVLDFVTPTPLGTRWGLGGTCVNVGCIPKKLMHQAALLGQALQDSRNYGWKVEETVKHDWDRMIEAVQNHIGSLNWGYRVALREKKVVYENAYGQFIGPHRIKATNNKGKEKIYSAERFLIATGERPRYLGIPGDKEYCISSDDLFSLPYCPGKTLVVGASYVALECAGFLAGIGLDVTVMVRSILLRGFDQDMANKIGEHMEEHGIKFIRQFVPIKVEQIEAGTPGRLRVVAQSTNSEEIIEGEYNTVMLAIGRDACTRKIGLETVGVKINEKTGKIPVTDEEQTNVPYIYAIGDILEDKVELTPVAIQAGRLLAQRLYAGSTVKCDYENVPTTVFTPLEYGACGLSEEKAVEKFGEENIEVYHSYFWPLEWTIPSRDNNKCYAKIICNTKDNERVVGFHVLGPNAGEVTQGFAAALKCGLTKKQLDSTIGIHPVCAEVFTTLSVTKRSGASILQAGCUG
Chain of UniProt P08195 (P08195 whole entry): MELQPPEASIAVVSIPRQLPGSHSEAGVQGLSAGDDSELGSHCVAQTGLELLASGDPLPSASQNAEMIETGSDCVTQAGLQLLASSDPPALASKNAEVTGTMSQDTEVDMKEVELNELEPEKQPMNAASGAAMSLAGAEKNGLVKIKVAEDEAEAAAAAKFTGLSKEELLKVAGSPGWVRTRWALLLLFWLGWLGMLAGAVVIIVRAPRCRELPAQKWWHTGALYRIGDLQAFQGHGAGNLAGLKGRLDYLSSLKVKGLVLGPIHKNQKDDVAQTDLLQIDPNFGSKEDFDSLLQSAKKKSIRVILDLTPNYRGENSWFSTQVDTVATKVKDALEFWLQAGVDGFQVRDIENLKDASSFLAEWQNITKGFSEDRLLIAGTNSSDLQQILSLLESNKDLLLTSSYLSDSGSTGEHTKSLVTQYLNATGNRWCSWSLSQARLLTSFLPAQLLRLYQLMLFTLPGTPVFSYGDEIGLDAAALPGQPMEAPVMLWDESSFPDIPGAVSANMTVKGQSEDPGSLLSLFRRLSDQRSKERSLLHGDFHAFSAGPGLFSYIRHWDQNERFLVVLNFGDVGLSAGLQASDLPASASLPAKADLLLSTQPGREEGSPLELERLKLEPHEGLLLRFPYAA
Chain of UniProt P06733 (P06733 whole entry): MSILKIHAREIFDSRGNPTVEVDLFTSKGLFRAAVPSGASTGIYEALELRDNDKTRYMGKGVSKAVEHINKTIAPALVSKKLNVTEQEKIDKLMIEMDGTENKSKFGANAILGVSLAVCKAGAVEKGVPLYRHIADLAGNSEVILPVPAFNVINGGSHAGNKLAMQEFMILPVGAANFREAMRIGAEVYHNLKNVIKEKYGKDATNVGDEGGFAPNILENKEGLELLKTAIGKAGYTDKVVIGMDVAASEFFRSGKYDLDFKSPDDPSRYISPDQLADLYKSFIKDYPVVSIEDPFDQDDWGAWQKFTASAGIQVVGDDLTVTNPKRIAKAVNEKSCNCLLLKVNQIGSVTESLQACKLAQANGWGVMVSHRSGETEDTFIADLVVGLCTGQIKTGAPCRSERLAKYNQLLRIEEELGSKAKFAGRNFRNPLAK
Chain of UniProt P32004 (P32004 whole entry): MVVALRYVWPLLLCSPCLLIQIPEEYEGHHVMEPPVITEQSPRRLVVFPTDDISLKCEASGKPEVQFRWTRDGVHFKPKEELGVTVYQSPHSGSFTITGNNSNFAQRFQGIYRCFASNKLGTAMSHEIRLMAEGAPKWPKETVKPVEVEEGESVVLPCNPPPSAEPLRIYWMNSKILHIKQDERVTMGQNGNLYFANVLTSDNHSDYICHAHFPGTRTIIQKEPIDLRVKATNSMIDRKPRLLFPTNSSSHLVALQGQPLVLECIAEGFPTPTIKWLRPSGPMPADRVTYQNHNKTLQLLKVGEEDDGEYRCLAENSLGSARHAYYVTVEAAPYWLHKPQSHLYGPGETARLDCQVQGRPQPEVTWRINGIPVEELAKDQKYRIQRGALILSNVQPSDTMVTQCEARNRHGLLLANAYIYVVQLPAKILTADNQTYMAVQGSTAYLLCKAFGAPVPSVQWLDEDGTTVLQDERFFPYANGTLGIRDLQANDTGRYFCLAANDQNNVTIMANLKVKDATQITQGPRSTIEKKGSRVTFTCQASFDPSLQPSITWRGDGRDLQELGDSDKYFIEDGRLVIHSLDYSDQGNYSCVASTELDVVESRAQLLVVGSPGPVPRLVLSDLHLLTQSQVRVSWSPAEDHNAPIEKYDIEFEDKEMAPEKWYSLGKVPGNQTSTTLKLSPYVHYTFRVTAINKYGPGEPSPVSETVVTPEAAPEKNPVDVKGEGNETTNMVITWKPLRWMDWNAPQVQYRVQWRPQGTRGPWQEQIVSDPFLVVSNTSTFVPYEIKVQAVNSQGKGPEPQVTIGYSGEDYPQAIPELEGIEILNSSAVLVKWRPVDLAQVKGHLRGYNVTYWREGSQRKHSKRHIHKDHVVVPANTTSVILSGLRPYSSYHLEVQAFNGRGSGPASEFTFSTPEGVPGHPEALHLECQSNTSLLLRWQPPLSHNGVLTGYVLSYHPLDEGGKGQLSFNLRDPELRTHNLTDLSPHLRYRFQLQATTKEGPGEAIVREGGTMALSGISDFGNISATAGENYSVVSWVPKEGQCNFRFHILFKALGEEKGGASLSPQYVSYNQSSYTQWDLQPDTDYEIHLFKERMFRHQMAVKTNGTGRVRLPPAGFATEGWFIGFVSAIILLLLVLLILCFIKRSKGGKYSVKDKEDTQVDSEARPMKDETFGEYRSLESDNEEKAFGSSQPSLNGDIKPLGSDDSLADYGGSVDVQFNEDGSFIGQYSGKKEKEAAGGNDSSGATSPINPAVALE
Chain of UniProt P62937 (P62937 whole entry, looked up): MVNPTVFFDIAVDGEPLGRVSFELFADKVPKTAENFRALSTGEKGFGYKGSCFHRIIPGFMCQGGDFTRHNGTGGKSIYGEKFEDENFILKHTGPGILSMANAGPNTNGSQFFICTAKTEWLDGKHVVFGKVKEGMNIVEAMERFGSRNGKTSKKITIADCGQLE
Chain of UniProt P42892 (P42892 whole entry): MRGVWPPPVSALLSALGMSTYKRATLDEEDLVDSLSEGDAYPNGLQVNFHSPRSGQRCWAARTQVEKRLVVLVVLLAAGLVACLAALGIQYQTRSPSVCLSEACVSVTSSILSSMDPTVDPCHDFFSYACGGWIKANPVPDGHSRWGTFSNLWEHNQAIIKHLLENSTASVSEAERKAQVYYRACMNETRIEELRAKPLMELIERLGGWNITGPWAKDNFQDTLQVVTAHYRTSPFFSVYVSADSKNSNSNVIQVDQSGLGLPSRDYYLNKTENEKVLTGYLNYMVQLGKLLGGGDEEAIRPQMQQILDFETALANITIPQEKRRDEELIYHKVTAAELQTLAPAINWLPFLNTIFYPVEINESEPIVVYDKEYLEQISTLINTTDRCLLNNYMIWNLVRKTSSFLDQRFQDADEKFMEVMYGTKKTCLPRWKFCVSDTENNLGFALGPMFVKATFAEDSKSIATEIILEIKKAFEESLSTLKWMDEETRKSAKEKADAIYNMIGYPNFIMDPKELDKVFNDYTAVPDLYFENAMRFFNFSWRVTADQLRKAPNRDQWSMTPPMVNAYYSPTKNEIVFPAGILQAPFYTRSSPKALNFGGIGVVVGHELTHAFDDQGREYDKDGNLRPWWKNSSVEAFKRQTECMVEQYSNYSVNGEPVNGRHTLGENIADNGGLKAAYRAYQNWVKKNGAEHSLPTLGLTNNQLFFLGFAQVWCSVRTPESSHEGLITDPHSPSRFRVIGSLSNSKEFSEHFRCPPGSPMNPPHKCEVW

Compound in this experiment: C#CCNC(=O)CCSSCCC(=O)NCCc1ccc(C=O)c(C=O)c1
In words: lysine labeling ratio R10:1 (500 µM / 50 µM probe), SILAC-ABPP in living cells; higher = lower intrinsic lysine reactivity toward the probe, active = 2 or less. The conditions noted are these: HeLa; probe concentrations 500 vs 50 µM. An outline of the steps:
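SILAC light and heavy living HeLa cells in PBS at room temperature were labelled with 50 µM or 500 µM of an alkyne-tagged, disulfide-linked lysine probe, with forward and reverse label swaps. Mixed lysates were clicked to biotin-azide, trypsin-digested, captured on neutravidin, DTT-released, alkylated and analysed by LC-MS/MS on a TIMS-TOF Pro. R is the filtered median high-probe/low-probe MS1 peptide ratio per lysine, then the median across forward and reverse replicates. Ratios are capped at 20.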
Consider “DNAJA1 (lysine site: K136) (UniProt P31689)”, for which the “lysine labeling ratio R10:1” value is 1.69 (active).
Then “NOTCH1 (lysine site: K185) (UniProt P46531)”, with 1.8 (active); and “CACNA2D1 (lysine site: K106) (UniProt P54289)”, with 3.84; and “RPL34 (lysine site: K19) (UniProt P49207)”, with 2.71.
As for “TXNRD1 (lysine site: K396) (UniProt Q16881)”, the “lysine labeling ratio R10:1” value is 2.09.
Then “ITGA6 (lysine site: K511) (UniProt P23229)”, with 14.7.
The figure for UniProt P41250 (lysine site: K646) is 2.94; for “LAMB1 (lysine site: K184) (UniProt P07942)” it is 1.21 (active).
For the target “RPL12 (lysine site: K54) (UniProt P30050)”, the “lysine labeling ratio R10:1” value is 0.658 (active).
On to “ENO1 (lysine site: K126) (UniProt P06733)”, for which the “lysine labeling ratio R10:1” value was 3.29.
Then “ROBO1 (lysine site: K214) (UniProt Q9Y6N7)”, with 4.58; and “L1CAM (lysine site: K301) (UniProt P32004)”, with 4.21.
“GPC1 (lysine site: K236) (UniProt P35052)”: the “lysine labeling ratio R10:1” value was 3.17.
As to “ECE1 (lysine site: K676) (UniProt P42892)”, the “lysine labeling ratio R10:1” value is 3.15.
For “PRCP (lysine site: K228) (UniProt P42785)”, the “lysine labeling ratio R10:1” value was 2.59.
In the case of “CACNA2D1 (lysine site: K232) (UniProt P54289)”, the “lysine labeling ratio R10:1” value is 3.57.
Consider “SCARB1 (lysine site: K288) (UniProt Q8WTV0)”, for which the “lysine labeling ratio R10:1” value was 0.704 (active).
On to “TFRC (lysine site: K673) (UniProt P02786)”, for which the “lysine labeling ratio R10:1” value was 3.
Regarding UniProt P59998 (lysine site: K44), the “lysine labeling ratio R10:1” value was 7.73.
As for “P4HB (lysine site: K81) (UniProt P07237)”, the “lysine labeling ratio R10:1” value was 6.39.
Then “HNRNPU (lysine site: K609) (UniProt Q00839)”, with 1.53 (active); and “HSPA5 (lysine site: K382) (UniProt P11021)”, with 1.18 (active).
On to “PDCD5 (lysine site: K33) (UniProt O14737)”, for which the “lysine labeling ratio R10:1” value was 4.82.
Then “PPIB (lysine site: K186) (UniProt P23284)”, with 3.18.
Consider UniProt Q9UHN6 (lysine site: K1177), for which the “lysine labeling ratio R10:1” value is 6.32.
Take “TKT (lysine site: K204) (UniProt P29401)”: the “lysine labeling ratio R10:1” value is 10.2.
Consider “FAT4 (lysine site: K2561) (UniProt Q6V0I7)”, for which the “lysine labeling ratio R10:1” value was 2.59.
For the target “GPI (lysine site: K440) (UniProt P06744)”, the “lysine labeling ratio R10:1” value is 1.78 (active).
Then UniProt P60866 (lysine site: K59), with 2.02; and WDR1 (lysine site: K7) (UniProt O75083), with 0.76 (active); and UniProt P02533 (lysine site: K297), with 2.74.
On to “PPIA (lysine site: K31) (UniProt P62937)”, for which the “lysine labeling ratio R10:1” value was 3.16.
The figure for UniProt Q15223 (lysine site: K190) is 1.25 (active); for “NUMA1 (lysine site: K1475) (UniProt Q14980)” it is 5.25.
UniProt Q32P28 (lysine site: K363): the “lysine labeling ratio R10:1” value is 4.24.
Turning to UniProt Q15149 (lysine site: K2339), the “lysine labeling ratio R10:1” value is 4.2.
For “EHD2 (lysine site: K32) (UniProt Q9NZN4)”, the “lysine labeling ratio R10:1” value was 2.92.
Turning to “CCT6A (lysine site: K530) (UniProt P40227)”, the “lysine labeling ratio R10:1” value was 4.16.
For “SLC3A2 (lysine site: K245) (UniProt P08195)”, the “lysine labeling ratio R10:1” value was 5.72.
For the target “SPTAN1 (lysine site: K1856) (UniProt Q13813)”, the “lysine labeling ratio R10:1” value was 5.67.

For the origin of these results see the supplement of paper PMC11001985.
